From the supplement of paper PMC4466140

B1: unnamed (peptide)
chain: QGYPRQPQRPQRYHP

biological target: CaNbp2; assay: SPOT peptide array binding signal intensity (averaged, normalized) (arbitrary units (background-subtracted, floor 0; scale differs between SH3 domains)); higher = stronger binding of the SH3 domain to the peptide
In short: (§1)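 GST-fused SH3 domains from four yeast species were expressed in E. coli BL21(DE3), purified on glutathione Sepharose and incubated at 10 μg/ml overnight at 4°C in TBS-based blocking buffer on cellulose membranes carrying synthetic 15-mer peptides, with cysteines replaced by serines. Bound protein was detected with anti-GST antibody, an HRP anti-mouse secondary and luminol, then imaged and quantified with Genespotter. Binding signal is the normalized, background-subtracted spot intensity averaged over replicates, in arbitrary units that differ between domains.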

Binder	SPOT peptide array binding signal intensity
B1	≤ 0

biological target: CaRvs167; assay: as above
In short: as §1

Binder	SPOT peptide array binding signal intensity
B1	2.5

biological target: CaRvs167-3; assay: as above
In short: as §1

Binder	SPOT peptide array binding signal intensity
B1	≤ 0

biological target: CaSho1; assay: as above
In short: as §1

Binder	SPOT peptide array binding signal intensity
B1	12.5

biological target: CaSla1-D1-D2; assay: as above
In short: as §1

Binder	SPOT peptide array binding signal intensity
B1	≤ 0

biological target: CaSla1-D3; assay: as above
In short: as §1

Binder	SPOT peptide array binding signal intensity
B1	≤ 0

biological target: ScAbp1; assay: as above
In short: as §1

Binder	SPOT peptide array binding signal intensity
B1	10

biological target: ScBbc1; assay: as above
In short: as §1

Binder	SPOT peptide array binding signal intensity
B1	40.2

biological target: ScBem1-D1; assay: as above
In short: as §1

Binder	SPOT peptide array binding signal intensity
B1	2.5

biological target: ScBzz1-D1; assay: as above
In short: as §1

Binder	SPOT peptide array binding signal intensity
B1	≤ 0

biological target: ScBzz1-D2; assay: as above
In short: as §1

Binder	SPOT peptide array binding signal intensity
B1	11

biological target: ScCyk3; assay: as above
In short: as §1

Binder	SPOT peptide array binding signal intensity
B1	≤ 0

biological target: ScFus1; assay: as above
In short: as §1

Binder	SPOT peptide array binding signal intensity
B1	≤ 0

biological target: ScHof1; assay: as above
In short: as §1

Binder	SPOT peptide array binding signal intensity
B1	0.75

biological target: ScHse1; assay: as above
In short: as §1

Binder	SPOT peptide array binding signal intensity
B1	≤ 0

biological target: ScLsb1; assay: as above
In short: as §1

Binder	SPOT peptide array binding signal intensity
B1	9.5

biological target: ScLsb2; assay: as above
In short: as §1

Binder	SPOT peptide array binding signal intensity
B1	≤ 0

biological target: ScLsb3; assay: as above
In short: as §1

Binder	SPOT peptide array binding signal intensity
B1	1040

biological target: ScLsb4; assay: as above
In short: as §1

Binder	SPOT peptide array binding signal intensity
B1	25

biological target: ScMyo3; assay: as above
In short: as §1

Binder	SPOT peptide array binding signal intensity
B1	≤ 0

biological target: ScMyo5; assay: as above
In short: as §1

Binder	SPOT peptide array binding signal intensity
B1	≤ 0

biological target: ScNbp2; assay: as above
In short: as §1

Binder	SPOT peptide array binding signal intensity
B1	3.5

biological target: ScPex13; assay: as above
In short: as §1

Binder	SPOT peptide array binding signal intensity
B1	29.5

biological target: ScRvs167; assay: as above
In short: as §1

Binder	SPOT peptide array binding signal intensity
B1	≤ 0

biological target: ScSho1; assay: as above
In short: as §1

Binder	SPOT peptide array binding signal intensity
B1	16

biological target: ScSla1-D1-D2; assay: as above
In short: as §1

Binder	SPOT peptide array binding signal intensity
B1	12

biological target: ScSla1-D3; assay: as above
In short: as §1

Binder	SPOT peptide array binding signal intensity
B1	≤ 0

biological target: SpAbp1-D1; assay: as above
In short: as §1

Binder	SPOT peptide array binding signal intensity
B1	≤ 0

biological target: SpBbc1; assay: as above
In short: as §1

Binder	SPOT peptide array binding signal intensity
B1	3.5

biological target: SpBzz1-D1; assay: as above
In short: as §1

Binder	SPOT peptide array binding signal intensity
B1	226

biological target: SpBzz1-D2; assay: as above
In short: as §1

Binder	SPOT peptide array binding signal intensity
B1	0.5

biological target: SpCyk3; assay: as above
In short: as §1

Binder	SPOT peptide array binding signal intensity
B1	≤ 0

biological target: SpHof1; assay: as above
In short: as §1

Binder	SPOT peptide array binding signal intensity
B1	5

biological target: SpHof1-2; assay: as above
In short: as §1

Binder	SPOT peptide array binding signal intensity
B1	≤ 0

biological target: SpHof1-3; assay: as above
In short: as §1

Binder	SPOT peptide array binding signal intensity
B1	0.5

biological target: SpHse1; assay: as above
In short: as §1

Binder	SPOT peptide array binding signal intensity
B1	2

biological target: SpLsb1; assay: as above
In short: as §1

Binder	SPOT peptide array binding signal intensity
B1	4

biological target: SpLsb4; assay: as above
In short: as §1

Binder	SPOT peptide array binding signal intensity
B1	1230

biological target: SpMyo1; assay: as above
In short: as §1

Binder	SPOT peptide array binding signal intensity
B1	≤ 0

biological target: SpNbp2; assay: as above
In short: as §1

Binder	SPOT peptide array binding signal intensity
B1	≤ 0

biological target: SpPex13; assay: as above
In short: as §1

Binder	SPOT peptide array binding signal intensity
B1	1

biological target: SpRvs167; assay: as above
In short: as §1

Binder	SPOT peptide array binding signal intensity
B1	3

biological target: SpSla1-D1-D2; assay: as above
In short: as §1

Binder	SPOT peptide array binding signal intensity
B1	≤ 0

biological target: SpSla1-D3; assay: as above
In short: as §1

Binder	SPOT peptide array binding signal intensity
B1	≤ 0
